Unmarked numbers belong to inactive results. No rule for the calls is given here.
What follows are molecules tested against Pantothenate synthetase (Mycobacterium tuberculosis (strain ATCC 25618 / H37Rv)) (UniProt P9WIL5) (assay: Recombinant Mtb pantothenate synthetase (PanC) inhibitors, coupled enzyme, confirmatory (AID 375;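 also: 0% = full reaction with vehicle and 100% = no enzyme background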)). Conditions: coupled enzyme assay; at 10 µM, stronger effect = higher value.
Pantothenate synthetase (Mycobacterium tuberculosis (strain ATCC 25618 / H37Rv)), sequence (P9WIL5 whole entry, looked up): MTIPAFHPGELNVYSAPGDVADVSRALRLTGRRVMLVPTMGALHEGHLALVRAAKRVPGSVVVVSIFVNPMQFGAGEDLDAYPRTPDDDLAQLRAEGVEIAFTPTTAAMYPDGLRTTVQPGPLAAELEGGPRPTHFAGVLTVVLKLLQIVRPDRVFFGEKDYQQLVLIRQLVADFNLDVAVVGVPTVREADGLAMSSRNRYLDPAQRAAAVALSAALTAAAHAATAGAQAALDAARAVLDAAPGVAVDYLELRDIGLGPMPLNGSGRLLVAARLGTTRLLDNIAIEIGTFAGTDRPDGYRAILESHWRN

SMILES | inhibition
Cn1c(C(=O)OC(C(=O)NC2CCCC2)c2cccnc2)cc2sccc21 (stereo not given) | 0%
COc1cccc(C2CC(c3ccc(F)cc3)Nc3nc(N)nn32)c1 (stereo not given) | 0%
COc1ccc(C2CC(c3ccc(C)cc3)Nc3ncnn32)cc1 (stereo not given) | 0%
CC1(C)O[C@@H]2C[C@H]3[C@@H]4CCC5=CC(=O)C=C[C@]5(C)[C@@]4(F)[C@@H](O)C[C@]3(C)[C@]2(C(=O)CO)O1 | 2%
C/C(N)=C(/C#N)C(=O)COC(=O)CCSc1ccccc1 | 0%
COc1ccc(-c2noc(CCC(=O)NCCCN3CCC(Cc4ccccc4)CC3)n2)cc1 | 0%
COc1ccc(CCNC(=O)c2cc3sc(Cl)cc3n2C)cc1OC | 0%
COc1cccc(-c2nc(CSCC(=O)N3CCc4ccccc43)c(C)o2)c1 | 0%
Cc1cc(C)nc(SCc2nnc(SCC(=O)Nc3ncc(C)s3)n2Cc2ccco2)n1 | 0%
CCOC(=O)CSc1nnc([C@H](CC(C)C)NC(=O)OC(C)(C)C)o1 | 2%
O=C(CN(Cc1ccc(F)cc1)C(=O)Cn1nnc2ccccc21)NCC1CCCO1 (stereo not given) | 0%
COC(=O)c1sc(N)c(C(=O)OC)c1COC(=O)C1CC(=O)N(Cc2ccco2)C1 (stereo not given) | 3%
N#Cc1cnc(SCCc2ccccc2)nc1N | 0%
O=C(c1ccc(Cl)c(F)c1F)N1CCCC1 | 3%
CCN1CCN(C(=O)Cn2ncc3ccsc3c2=O)CC1 | 0%
COC(=O)C1=C(C)NC2=C(C(=O)CCC2)C1c1coc2ccccc2c1=O (stereo not given) | 6%
O=C(NC1CCCCC1)n1c(=O)oc2ccc(Cl)cc21 | 5%
COc1cccc(C2=NOC(C(=O)Nc3cc(C)nn3-c3ccccc3)C2)c1OC (stereo not given) | 0%
CCN(C(=O)c1cc(Cl)ccc1OC)C1CCCCC1 | 0%
Cc1ccc2c(CC(=O)OCc3csc(C)n3)coc2c1 | 0%

SMILES | inhibition
COc1ccccc1N1CCN(C(=O)c2cc(-c3ccc(Cl)c(Cl)c3)on2)CC1 | 0%
O=C1C2C3C=CC(C3)C2C(=O)N1CNc1ccc(O)cc1 (stereo not given) | 3%
Cc1cc(C)nc(SCC(=O)Nc2ccc(S(=O)(=O)Nc3nccs3)cc2)n1 | 0%
CN1CCN(CCCNC(=O)C2CC(=O)N(C3CCCCC3)C2)CC1 (stereo not given) | 4%
CC(=O)Nc1ccc(NC(=O)c2ccccc2N(C)S(C)(=O)=O)cc1 | 2%
O=C(Nc1ccccn1)NC(C(F)(F)F)C(F)(F)F | 0%
COC(=O)[C@H](C)NC(=O)Nc1cccc(C(F)(F)F)c1 | 0%
CC(=O)N(C)C1(c2nnnn2CCOC(=O)Nc2ccc(Cl)cc2)CCCCC1 | 0%
FC(F)(F)c1cccc(N2CCN(c3nnnn3-c3ccccc3)CC2)c1 | 0%
CCOC(=O)c1[nH]cc(-c2ccccc2)c1N1CCOCC1 | 0%
CC(C)Cc1nnc(NS(=O)(=O)c2ccc(Cl)cc2)s1 | 0%
Brc1ccc(-c2csc(/N=C/N3CCOCC3)n2)cc1 | 3%
Cc1cccc(-n2c(SCc3cc(=O)n4ccsc4n3)nc3ccccc32)c1 | 0%
O=C(Nc1ccc(CN2CCOCC2)cc1)c1cc2ccccc2oc1=O | 4%
COc1ccc(N2CCN(C(=O)CSc3nnc(Cn4nnc5ccccc54)n3C)CC2)cc1 | 0%
Cn1c(Cc2ccccc2)nnc1SCC(=O)N1CCOCC1 | 0%
O=C(CCCCCn1c(=O)[nH]c2ccsc2c1=O)N1CCCCC1 | 5%
CCOc1ccc(NC(=O)C2CC(=O)N(C(C)C)C2)cc1 (stereo not given) | 2%
COc1ccc2c(c1)C1(C)CC(C)(C)N2C(=O)N1c1ccccc1 (stereo not given) | 4%
Cc1cccc2cc(C(c3nnnn3C(C)(C)C)N3CCN(C(=O)c4ccco4)CC3)c(=O)[nH]c12 (stereo not given) | 6%

— PubChem BioAssay
